This is part of a sample that, as a whole, favours compounds with a hit. Of some 83,000 tested, about 20% had one in any assay.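 Step 1: grow cells in 96-well plates. Step 2: add test compound at a single concentration. Step 3: incubate 48 h. Step 4: record percent growth.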 Values without a mark were called inactive. Activity calls are given as the source filed them. The calls were made as follows: active = growth percent below 10; inactive = the rest.
Tests used:
Test in all cases: NCI-60 one-dose screen, 48 h (100 = growth as untreated, 0 = no growth, -100 = all killed)
Details in all cases: 10 µM
[1] = test system: DU-145 prostate
[2] = test system: K-562 leukemia
[3] = test system: MALME-3M melanoma
[4] = test system: MDA-MB-231 breast
[5] = test system: RXF 393 renal
[6] = test system: SF-268 CNS
[7] = test system: SF-295 CNS
[8] = test system: SF-539 CNS
[9] = test system: UACC-257 melanoma
[10] = test system: M14 melanoma

SMILES: COc1ccc(OC)c([N+](=O)[O-])c1C=O
- growth [1]: 116%
- growth [2]: 42.4%
- growth [3]: 108%
- growth [4]: 107%
- growth [5]: 80.6%
- growth [6]: 109%
- growth [7]: 93.7%
- growth [8]: 105%
- growth [9]: 84.1%
- growth [10]: 108%

SMILES: Cc1nnc2c3nnc(-c4ccc(Cl)cc4)n3c3ccccc3n12
- growth [1]: 103%
- growth [2]: 90%
- growth [3]: 88.6%
- growth [4]: 100%
- growth [5]: 102%
- growth [6]: 100%
- growth [7]: 88.2%
- growth [8]: 92.2%
- growth [9]: 98.1%
- growth [10]: 96.7%

SMILES: Cc1cnc(C=O)c2cccc([N+](=O)[O-])c12
- growth [1]: 92.3%
- growth [2]: 51.3%
- growth [3]: 81.1%
- growth [4]: 93.4%
- growth [5]: 93.1%
- growth [6]: 88.5%
- growth [7]: 89.9%
- growth [8]: 90.1%
- growth [9]: 107%
- growth [10]: 95.9%

SMILES: Cc1cc(/C=C2\SC(=Nc3ccccc3)N(C3CCCC3)C2=O)c(C)n1-c1ccc(Cl)cc1
- growth [1]: -79.1% (active)
- growth [2]: -22.8% (active)
- growth [3]: -72.8% (active)
- growth [4]: -53% (active)
- growth [5]: -90.2% (active)
- growth [6]: -47.5% (active)
- growth [7]: -70.3% (active)
- growth [8]: -70.8% (active)
- growth [9]: -70.8% (active)
- growth [10]: -69.9% (active)

SMILES: CN(C1c2ccccc2Oc2ccccc21)S(=O)(=O)c1cc(Cl)ccc1Cl
- growth [1]: 78.2%
- growth [2]: 14.9%
- growth [3]: 54.3%
- growth [4]: 69.7%
- growth [5]: 73.5%
- growth [6]: 68.6%
- growth [7]: 29.1%
- growth [8]: 60.6%
- growth [9]: 63.6%
- growth [10]: 39.2%

SMILES: O=C(OCc1ncc(-c2ccc(C(F)(F)F)cc2)c(NC2CCCCCC2)n1)c1c(F)c(F)c(F)c(F)c1F
- growth [1]: 77.2%
- growth [2]: 31.9%
- growth [3]: -14.4% (active)
- growth [4]: 81.4%
- growth [5]: 64.3%
- growth [6]: 72.5%
- growth [7]: 24.5%
- growth [8]: 96.3%
- growth [9]: 34.9%
- growth [10]: 43.7%

SMILES: O=C1CC[C@@H](C(=O)N[C@H]2CSSC[C@@H](C(=O)N/C=C/c3ccc(O)cc3)NC(=O)[C@H](Cc3ccccc3)NC(=O)[C@@H]3CCCN3C(=O)[C@@H]3CCCN3C2=O)N1
- growth [1]: 106%
- growth [2]: 93.9%
- growth [3]: 115%
- growth [4]: 98.9%
- growth [5]: 96.9%
- growth [6]: 107%
- growth [7]: 99.5%
- growth [8]: 96.6%
- growth [9]: 95.4%
- growth [10]: 94.5%

SMILES: COc1ccc(-c2nc(-c3ccccc3)c(-c3ccccc3)[nH]2)cc1OC1CCCC1
- growth [1]: 86.4%
- growth [2]: 31.6%
- growth [3]: 103%
- growth [4]: 18.7%
- growth [5]: 13.7%
- growth [6]: 73.7%
- growth [7]: 52.9%
- growth [8]: 63.3%
- growth [9]: 79.9%
- growth [10]: 56.1%

SMILES: COc1cc2c3c(cccc3c1)C(=O)N(CCN1CCCC1)C2=O
- growth [1]: 15.1%
- growth [2]: 4.01% (active)
- growth [3]: -21.7% (active)
- growth [4]: 29.1%
- growth [5]: 10.9%
- growth [6]: 28.2%
- growth [7]: 40.2%
- growth [8]: 30.1%
- growth [9]: -10.4% (active)
- growth [10]: 25.7%

SMILES: C=CCn1c(C)nc2cc(Nc3nc(Nc4ccc5nc(C)n(CC=C)c5c4)c4ccccc4n3)ccc21
- growth [1]: -96% (active)
- growth [2]: -27.7% (active)
- growth [3]: -68.3% (active)
- growth [4]: -85.8% (active)
- growth [5]: -97.4% (active)
- growth [6]: -69.8% (active)
- growth [7]: -86.6% (active)
- growth [8]: -95.8% (active)
- growth [9]: -79.8% (active)
- growth [10]: -88% (active)

SMILES: N#Cc1c2c([nH]c(=O)c1C(N)=O)CCCCC2
- growth [1]: 115%
- growth [2]: 113%
- growth [3]: 90.5%
- growth [4]: 102%
- growth [5]: 108%
- growth [6]: 103%
- growth [7]: 101%
- growth [8]: 95.1%
- growth [9]: 96.7%
- growth [10]: 95.6%

SMILES: CC(=O)Oc1c(C)c(C)c2c(c1C)CCC(C)(CC(=O)OCCCCCCCCCCC[P+](c1ccccc1)(c1ccccc1)c1ccccc1)O2 (stereo not given)
- growth [1]: -71.5% (active)
- growth [2]: -33.9% (active)
- growth [3]: -66.3% (active)
- growth [4]: -88.9% (active)
- growth [5]: -89.5% (active)
- growth [6]: -72.3% (active)
- growth [7]: -79.8% (active)
- growth [8]: -93.6% (active)
- growth [9]: -80.5% (active)
- growth [10]: -87.5% (active)

SMILES: NC1CCC(Nc2nc(NCc3ccc(-c4ccccc4O)nc3)c3ncn(C4CCCC4)c3n2)CC1 (stereo not given)
- growth [1]: -4.56% (active)
- growth [2]: -41.2% (active)
- growth [3]: -76.1% (active)
- growth [4]: -22% (active)
- growth [5]: -67.4% (active)
- growth [6]: -25.8% (active)
- growth [7]: -14.4% (active)
- growth [8]: -81% (active)
- growth [9]: -68.6% (active)
- growth [10]: -81.5% (active)

SMILES: CCCCCCCCCCCCc1ccc(C(=O)/C=C/C(=O)O)cc1
- growth [1]: 89.8%
- growth [2]: -5.52% (active)
- growth [3]: 69.1%
- growth [4]: 29.4%
- growth [5]: 80.8%
- growth [6]: 100%
- growth [7]: 80.2%
- growth [8]: 76.5%
- growth [9]: 96.1%
- growth [10]: 62.1%

SMILES: Cc1cccc2c(Nc3ccc(NS(C)(=O)=O)cc3)c3ccc([N+](=O)[O-])cc3nc12
- growth [1]: -15.3% (active)
- growth [2]: 1.15% (active)
- growth [3]: -22% (active)
- growth [4]: 61.4%
- growth [5]: -31.9% (active)
- growth [6]: 12.5%
- growth [7]: -15.2% (active)
- growth [8]: 16.8%
- growth [9]: -16.3% (active)
- growth [10]: 16.7%

SMILES: CCN1CCN(c2ccc(Nc3ncnc4c3nnn4CCc3cc(OC)cc(OC)c3)cc2)CC1
- growth [1]: 104%
- growth [2]: 77.7%
- growth [3]: 92.6%
- growth [4]: 95.4%
- growth [5]: 97.7%
- growth [6]: 97.4%
- growth [7]: 90.2%
- growth [8]: 95.5%
- growth [9]: 84.8%
- growth [10]: 98.6%

SMILES: Cc1cc(Cl)ccc1Nc1nc(C(F)(F)F)ccc1C(=O)N/N=C/c1ccccc1Cl
- growth [1]: 36.4%
- growth [2]: 56.3%
- growth [3]: 30%
- growth [4]: -15.5% (active)
- growth [5]: 24.1%
- growth [6]: 31.1%
- growth [7]: 8.72% (active)
- growth [8]: 6.63% (active)
- growth [9]: 6.87% (active)
- growth [10]: 9.99% (active)

SMILES: C#Cc1ccc(-n2c(/C=C/c3cc(OC)c(OC)c(OC)c3)nc3ncccc3c2=O)cc1
- growth [1]: 45.3%
- growth [2]: 25.6%
- growth [3]: 50%
- growth [4]: 58.6%
- growth [5]: 36.4%
- growth [6]: 63.3%
- growth [7]: 38%
- growth [8]: 78.8%
- growth [9]: 53.8%
- growth [10]: 71.9%

SMILES: Cc1cc(C)c2nc(C)c(C)[n+]([O-])c2c1
- growth [1]: 110%
- growth [2]: 89.2%
- growth [3]: 95.6%
- growth [4]: 118%
- growth [5]: 114%
- growth [6]: 106%
- growth [7]: 101%
- growth [8]: 97.2%
- growth [9]: 84.8%
- growth [10]: 102%

SMILES: COc1cc2ccnc(C=O)c2cc1OC
- growth [1]: 69.8%
- growth [2]: 31.2%
- growth [3]: 58.8%
- growth [4]: 75.3%
- growth [5]: 67.6%
- growth [6]: 92%
- growth [7]: 96.5%
- growth [8]: 65.6%
- growth [9]: 83.2%
- growth [10]: 67.8%

SMILES: Brc1ccc(-c2cn3ccnc3c(-c3ccc(Br)cc3)n2)cc1
- growth [1]: 72.7%
- growth [2]: 16.8%
- growth [3]: 39.5%
- growth [4]: 46.5%
- growth [5]: 47%
- growth [6]: 56.9%
- growth [7]: 30.6%
- growth [8]: 52.5%
- growth [9]: 67.4%
- growth [10]: 20.1%

SMILES: FC(F)(F)c1ccc(-c2nc(-c3nc4cc(Cl)c(Cl)cc4[nH]3)c3ccccn23)cc1
- growth [1]: 58.6%
- growth [2]: 79.8%
- growth [3]: 22.3%
- growth [4]: 29.6%
- growth [5]: 31.7%
- growth [6]: 44.9%
- growth [7]: 71.2%
- growth [8]: 32.6%
- growth [9]: 93.4%
- growth [10]: 79.6%

SMILES: CCN(CC)CCOC(=O)c1ccc(NC(=O)Nc2cccc(Cl)c2)cc1
- growth [1]: 105%
- growth [2]: 91.1%
- growth [3]: 97.6%
- growth [4]: 93.7%
- growth [5]: 99.4%
- growth [6]: 97.3%
- growth [7]: 93%
- growth [8]: 98.7%
- growth [9]: 91%
- growth [10]: 103%

SMILES: COc1cc(-c2nc3cc(Cl)c(Cl)cc3[nH]2)ccc1OCC(=O)NN
- growth [1]: 75.5%
- growth [2]: 31.9%
- growth [3]: 95.3%
- growth [4]: 57.8%
- growth [5]: 131%
- growth [6]: 77.6%
- growth [7]: 71.5%
- growth [8]: 80.5%
- growth [9]: 96.9%
- growth [10]: 95.1%

SMILES: Cc1[nH]nc2c(=S)[nH]c(=O)[nH]c12
- growth [1]: 106%
- growth [2]: 105%
- growth [3]: 88.2%
- growth [4]: 104%
- growth [5]: 107%
- growth [6]: 104%
- growth [7]: 91%
- growth [8]: 101%
- growth [9]: 90%
- growth [10]: 100%

SMILES: CCOC(=O)Cn1nnc(-c2ccc(OCc3ccccc3F)cc2)n1
- growth [1]: 103%
- growth [2]: 53%
- growth [3]: 36.9%
- growth [4]: 104%
- growth [5]: 79.9%
- growth [6]: 82.8%
- growth [7]: 91.7%
- growth [8]: 92.4%
- growth [9]: 87.5%
- growth [10]: 75.1%

SMILES: COc1ccc2nc(-c3ccccc3)cc(C(C)=O)c2c1
- growth [1]: 107%
- growth [2]: 84.1%
- growth [3]: 86.5%
- growth [4]: 89.5%
- growth [5]: 102%
- growth [6]: 96.1%
- growth [7]: 96.3%
- growth [8]: 86.1%
- growth [9]: 99.9%
- growth [10]: 95.3%

From PubChem BioAssay (NCI)
